Screens deposited in PubChem by several laboratories.
The list is not random: actives were taken first. Their share in the collection is about 2%.
NadD inh: inhibitors of Staphylococcus aureus NadD; purified NadD enzyme, colorimetric absorbance read-out; inhibition, % at 20 µM; actives 0.78% (n = 360,000); in the data active means inhibition above about 26%
ARNT-TACC3 inh: ARNT/TACC3 interaction disruption | Q9Y6A5 | AlphaScreen His-ARNT PAS-B/GST-TACC3 binding, luminescence; TACC3 fragment carries E629A point mutation | inhibition, % at 9.99 µM | actives 0.66% (n = 390,000) | AID 623870;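 active means mean inhibition of replicates at least 50% and at least half of replicates each reaching 50%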
HGIII-sPLA2 inh: Blocks human group III sPLA2 activity. Q9NZ20. QFRET BODIPY PC-A2 liposome hydrolysis, fluorescence. inhibition, % at 12.2 µM. actives 0.56% (n = 370,000). AID 743126;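 active means inhibition above mean plus 3 SD of compounds lying within the high and low control bounds, cut at about 19% in these data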
Neddylation inh: inhibitors of human cullin neddylation; P61081+Q13564; TR-FRET cullin neddylation, biochemical; inhibition, % at 25 µM; actives 0.58% (n = 360,000); in the data active means inhibition above about 36%
Target sequence (P61081 whole entry, looked up): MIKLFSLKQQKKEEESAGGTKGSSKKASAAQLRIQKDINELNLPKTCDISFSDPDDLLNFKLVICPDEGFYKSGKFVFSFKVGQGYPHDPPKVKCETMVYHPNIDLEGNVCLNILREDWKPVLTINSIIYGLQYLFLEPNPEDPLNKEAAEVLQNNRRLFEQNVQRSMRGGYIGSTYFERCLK
Target sequence (Q13564 whole entry, looked up): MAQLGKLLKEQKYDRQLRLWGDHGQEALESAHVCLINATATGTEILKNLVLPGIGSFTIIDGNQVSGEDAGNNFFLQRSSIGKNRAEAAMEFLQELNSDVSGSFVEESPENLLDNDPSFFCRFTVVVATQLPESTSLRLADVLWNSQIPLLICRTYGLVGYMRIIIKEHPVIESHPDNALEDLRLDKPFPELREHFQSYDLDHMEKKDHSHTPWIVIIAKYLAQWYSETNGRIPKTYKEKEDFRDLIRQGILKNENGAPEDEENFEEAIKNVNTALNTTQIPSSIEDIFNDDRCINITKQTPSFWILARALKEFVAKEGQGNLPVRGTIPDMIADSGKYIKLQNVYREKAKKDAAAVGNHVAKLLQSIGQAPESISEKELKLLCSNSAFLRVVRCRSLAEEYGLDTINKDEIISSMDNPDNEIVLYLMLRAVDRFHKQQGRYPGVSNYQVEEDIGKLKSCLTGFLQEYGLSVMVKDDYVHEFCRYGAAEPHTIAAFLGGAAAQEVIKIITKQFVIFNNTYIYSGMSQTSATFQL
DAGLB inhibitor: diacylglycerol lipase beta (human) inhibition. inhibition, % at 5.17 µM. Q8NCG7. actives 0.059% (n = 340,000). HEK293T DAGLB membrane lysate, EnzChek fluorogenic substrate; in the data active means inhibition above about 34%
NadD conf: NadD (S. aureus) inhibition, single concentration confirmation | shares compounds with NadD inh | inhibition, % at 20 µM | purified S. aureus NadD, colorimetric enzyme assay | actives 13% (n = 2,000); in the data active means inhibition mostly above about 42%, no sharp cut-off; inactive means mostly below about 42%
Of the large screens only hits and unclear results are named; the others gave an inactive call (follow-up assays come after a bar, where shown).

COc1cccc(C(=O)Nc2nc(-c3ccc(S(=O)(=O)N4CCOCC4)cc3)cs2)c1	none
Cc1no[n+]([O-])c1COc1ccc(/C=C2\NC(=S)NC2=O)cc1	none (no result: NadD inh, Neddylation inh)
CC(=O)N1CCN(c2ccc(NC(=O)C(c3ccccc3)c3ccccc3)cc2)CC1	none
CCOc1ccc2oc(C(=O)NNC(=O)c3ccccc3O)c(C)c2c1	none
O=C(C[C@@H]1C[C@@H]2c3cc(NC(=O)C4CCOCC4)ccc3O[C@@H]2[C@@H](CO)O1)NCC1CC1	none (no result: NadD inh, HGIII-sPLA2 inh, Neddylation inh, DAGLB inhibitor)
Cc1cccc(NS(=O)(=O)c2ccc3[nH]c(=O)cc(C(=O)OC(C)C(=O)Nc4ccc([N+](=O)[O-])cc4)c3c2)c1 (configuration not stated)	NadD inh 43 | NadD conf inactive
C=CCOc1ccc(C2/C(=C(/O)c3ccc4c(c3)CC(C)O4)C(=O)C(=O)N2CCCN2CCOCC2)cc1 (configuration not stated)	NadD inh 29 | NadD conf inactive
CC(C)c1ccc2oc(-c3ccc(NC(=O)c4ncn[nH]4)cc3)nc2c1	NadD inh 39 (not shown: Neddylation inh) | NadD conf inactive
Cc1cc([N+](=O)[O-])c2[nH]c(C(=O)N/N=C/c3ccccc3C(=O)O)c(-c3ccccc3)c2c1	NadD inh 34 | NadD conf inactive
Cc1c(C(=O)NNC(=O)c2ccccc2O)oc2ccc(Br)cc12	NadD inh 30 | NadD conf 56
COc1ccccc1-n1c(SCC(=O)c2ccc(O)cc2O)nc2cc([N+](=O)[O-])ccc21	NadD inh 48.5 | NadD conf inactive
COc1ccc2nc(/C(C#N)=C\c3ccc(Oc4ccc([N+](=O)[O-])cn4)cc3)[nH]c2c1	NadD inh 35 | NadD conf inactive
COc1cccc(CNC(=O)C[C@@H]2CC[C@@H](NC(C)=O)[C@@H](CO)O2)c1	none (no result: NadD inh, HGIII-sPLA2 inh, Neddylation inh, DAGLB inhibitor)
CCOC(=O)C1=C(N)n2c(s/c(=C/c3ccco3)c2=O)=C(C(=O)OC)C1c1ccco1 (configuration not stated)	NadD inh 31.1 | NadD conf inactive
CCNC(=O)C[C@H]1CC[C@@H]2[C@H](COC[C@@H](O)CN2C(=O)Nc2ccc(Cl)c(Cl)c2)O1	none (no result: NadD inh, HGIII-sPLA2 inh, Neddylation inh, DAGLB inhibitor)
C[C@H]1CN([C@@H](C)CO)C(=O)c2cc(C#Cc3cccnc3)cnc2O[C@H]1CN(C)Cc1ccc(F)cc1	NadD inh 39 | NadD conf inactive
CCCC/C(C)=N/NC(=O)CN(c1ccc(Br)cc1)S(=O)(=O)c1ccccc1	none
O=C(O)CC/C(=C\c1ccc(Cl)c([N+](=O)[O-])c1)c1nc2ccccc2s1	none
COc1ccccc1NS(=O)(=O)c1cc([N+](=O)[O-])ccc1N/N=C/c1c[nH]c2ccccc12	none
CCOC(=O)C1CCN(C(=O)c2cn(CCOC)c(=O)c3c2c2ccccc2n3C)CC1	none
COc1ccc(C(=O)NC(=S)NNC(=O)c2ccc(NC(C)=O)cc2)cc1Br	none
COc1cccc(NC(=O)CN(C)C(=O)c2cc(-c3ccco3)nc3ccccc23)c1	none (not shown: Neddylation inh)
COc1ccccc1-c1cc(C(=O)Nc2sc3c(c2C#N)CCC(C)C3)c2ccccc2n1 (configuration not stated)	NadD inh 54 | NadD conf inactive
CN(CC(=O)Nc1ccc(F)cc1)C(=O)c1cc(-c2ccco2)nc2ccccc12	NadD inh 41 | NadD conf inactive
O=C(Cc1ccccc1)Nc1ccc(N2CCCC2)cc1	NadD inh 41 | NadD conf inactive
CCCCNC(=O)CCCCCn1c(=O)[nH]c2cc(C(=O)OC)ccc2c1=O	none
COc1cc(/C=C2\SC(=O)N(CC(=O)Nc3cccc(C)c3)C2=O)cc([N+](=O)[O-])c1O	NadD inh 41 (no result: DAGLB inhibitor) | NadD conf inactive
